Compounds without any hit were thinned out: in the full panel of roughly 83,000, 20% have a hit.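 Interpretation: 100, growth as untreated; towards 0, rising growth inhibition; 0, no net growth; 0 to -100, cell death. Compounds scoring below 10 were considered active.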 Values without a mark were called inactive. Activity calls are given as the source filed them.
Tests used:
Assay in all cases: NCI-60 one-dose screen, 48 h (100 = growth as untreated, 0 = no growth, -100 = all killed)
Settings in all cases: 10 µM unless noted
HCT-15 colon = test system: HCT-15 colon
HT29 colon = test system: HT29 colon
SNB-75 CNS = test system: SNB-75 CNS
SNB-19 CNS = test system: SNB-19 CNS
U251 CNS = test system: U251 CNS
PC-3 prostate = test system: PC-3 prostate
SK-MEL-5 melanoma = test system: SK-MEL-5 melanoma
UACC-62 melanoma = test system: UACC-62 melanoma
LOX IMVI melanoma = test system: LOX IMVI melanoma
SK-MEL-28 melanoma = test system: SK-MEL-28 melanoma

SMILES | growth (HCT-15 colon) | growth (HT29 colon) | growth (SNB-75 CNS) | growth (SNB-19 CNS) | growth (U251 CNS) | growth (PC-3 prostate) | growth (SK-MEL-5 melanoma) | growth (UACC-62 melanoma) | growth (LOX IMVI melanoma) | growth (SK-MEL-28 melanoma)
Cn1ncc2c(C(=O)c3ccc(F)cc3)nc(C(C)(C)C)nc21 | 97.7% | 104% | 89.6% | 95.4% | 98.6% | 92.5% | 100% | 98% | 95.7% | 98%
Cn1c(SCC(=O)c2ccc(Br)cc2)nc2ccccc2c1=O | 99.5% | 101% | 94.3% | 100% | 103% | 96.5% | 92.5% | 77.5% | 95.9% | 97.3%
CCc1cc2c(cc1Cl)nc1c(=O)[nH]c(=O)nc-1n2CCOCC(C)(C)C | 58.3% | 58.5% | 97% | 91% | 83.4% | 68% | 39.6% | 76.1% | 71.9% | 97.2%
CC(C)(C)c1cc(NC(=O)Nc2ccc(-c3cn4c5c(sc4n3)CCc3cn(CCCN4CCCCC4)cc3-5)cc2)no1 | -82.7% (active) | -50.7% (active) | 39.5% | -83.5% (active) | -86.3% (active) | -74.8% (active) | -51.9% (active) | 98% | -96.2% (active) | -89.8% (active)
CC(Nc1ncnc2ccc(-c3cnc(N)nc3)cc12)c1ccccc1 (stereo not given) | 22.4% | 43.1% | 31.1% | 40% | 47% | 29.7% | 26.4% | 28.5% | 23.8% | 50.2%
COC(=O)CCCNCCCn1ccc2cc(NCc3cccc(-c4ccccc4)c3C)ccc21 | 55.5% | 90.7% | 68.9% | 82.4% | 64.8% | 58.4% | 92.8% | 83.4% | 4.91% (active) | 75.9%
Fc1cc(F)cc(NNC(=S)c2ccccc2)c1 | 28.2% | 101% | 70.9% | 61.7% | 28.9% | 22% | 46.2% | 31.8% | 44.8% | 48.9%
CCC1=Cc2c(OC)cccc2OC12C=Cc1c(OC)cccc1O2 (stereo not given) | 13.4% | 4.59% (active) | 18.6% | 24.8% | 24.7% | 36.1% | 25.7% | 26.2% | 28.4% | 52%
CCOC(=O)C(=O)Nc1ccc2c(ccn2C(=O)c2cccc(F)c2)c1 | 95.8% | 101% | 74.3% | 91.6% | 105% | 99.6% | 96.3% | 93.5% | 96.3% | 99.1%
CCc1cc(OC(=O)N2CCC(N3CCCCC3)CC2)ccc1Nc1cc(-c2ccc(-n3cccn3)cc2)[nH]n1 | -44.6% (active) | -19.3% (active) | 97.3% | 69.2% | 55.8% | 74.1% | 60.2% | 89.5% | -92% (active) | -60.7% (active)
C#C[C@]1(O)CC[C@H]2[C@@H]3CC=C4c5sc(Nc6cccc(F)c6)nc5CC[C@]4(C)[C@H]3CC[C@@]21C | -28.6% (active) | -23.3% (active) | 24.1% | 35.8% | 10% | 19.2% | 42.6% | 5.77% (active) | -57.6% (active) | 13.8%
COc1ccc(C2c3[nH]c4ccc(Cl)cc4c3CCN2c2oc(CO)nc2C#N)cc1 (stereo not given) | 22.2% | 22.9% | 46.5% | 51.9% | 38.9% | 41.3% | 29.7% | 39.3% | 24.2% | 60.1%
Clc1ccc2[nH]cc(-c3nn4cc(-c5ccncc5)nc4s3)c2c1 | 57.6% | 72.8% | 72.4% | 24.4% | 52.5% | 9.36% (active) | 38.3% | 25.8% | 49.9% | 53.8%
O=C(O)CC1CCN(c2ccc3nnc(Cl)n3n2)CC1 | 98.8% | 101% | 84.7% | 100% | 110% | 104% | 101% | 95.5% | 95.6% | 102%
Cc1ccc([C@H]2c3[nH]c4ccccc4c3C[C@H]3C(=O)N(CCCCCCC(=O)NO)CC(=O)N23)s1 | 93.6% | 56% | 35.8% | 62.7% | 65% | 61.9% | 40.5% | 33.3% | -93.2% (active) | 48.3%
Cc1ccc(C(=O)Nc2ccc(CNCCN3CCNCC3)c(C(F)(F)F)c2)cc1C#Cc1cnc2cccnn12 | 14.1% | 5.76% (active) | 42.5% | 8.65% (active) | -6.31% (active) | 23.8% | -87.1% (active) | -41% (active) | -86.1% (active) | -68% (active)
